Laboratory results taken from the supplement of paper PMC10681739.

What was measured:
ETS1 [1] = target: T1, ETS1 (UniProt P14921); assay: ETS1 binding intensity (PBM fluorescence), ETS1 alone (arbitrary fluorescence units); higher = stronger binding; conditions: ETS1 concentration 1 nM; RUNX1 concentration 0 nM
T1 sequence: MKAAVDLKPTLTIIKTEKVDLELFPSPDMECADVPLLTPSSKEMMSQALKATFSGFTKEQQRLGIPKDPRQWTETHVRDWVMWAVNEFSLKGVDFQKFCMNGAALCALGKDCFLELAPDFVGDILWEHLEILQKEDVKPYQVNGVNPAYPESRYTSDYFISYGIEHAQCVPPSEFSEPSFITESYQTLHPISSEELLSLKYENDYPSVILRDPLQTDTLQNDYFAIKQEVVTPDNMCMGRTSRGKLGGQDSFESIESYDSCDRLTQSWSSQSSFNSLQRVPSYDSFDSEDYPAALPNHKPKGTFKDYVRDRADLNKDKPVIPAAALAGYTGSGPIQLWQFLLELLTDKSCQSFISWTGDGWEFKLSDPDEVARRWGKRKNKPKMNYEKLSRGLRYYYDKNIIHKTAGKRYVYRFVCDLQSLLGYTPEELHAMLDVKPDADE

RUNX1 [2] = target: RUNX1 (UniProt Q01196); assay: RUNX1 binding intensity (PBM fluorescence), RUNX1 alone (arbitrary fluorescence units); higher = stronger binding; conditions: RUNX1 concentration 2 nM; ETS1 concentration 0 nM
Procedure: (§1)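 Cooperative gcPBM on 36-bp genomic probes with neighbouring ETS1 and RUNX1 sites. Recombinant human RUNX1 (2 nM) was incubated alone or with ETS1 (25 nM) and detected with anti-RUNX1 antibody plus Alexa488 secondary. Values are medians over 4 replicate spots; the RUNX1+ETS1 data were normalised to the RUNX1-only data. The probes sit in constant array flanks that are not printed.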

ETS1 [3] = target: T1, ETS1; assay: ETS1 binding intensity (PBM fluorescence) in presence of RUNX1, normalised to ETS1-only experiment (arbitrary fluorescence units); higher = stronger binding; conditions: ETS1 concentration 1 nM; RUNX1 concentration 25 nM
RUNX1 [4] = target: RUNX1 (UniProt Q01196); assay: RUNX1 binding intensity (PBM fluorescence) in presence of ETS1, normalised to RUNX1-only experiment (arbitrary fluorescence units); higher = stronger binding; conditions: RUNX1 concentration 2 nM; ETS1 concentration 25 nM
Procedure: as §1
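Wherever RUNX1 binding intensity (PBM fluorescence) in presence of ETS1, normalised to RUNX1-only experiment is given: Full-length recombinant human ETS1 or RUNX1 bound to double-stranded 36-bp genomic probes on microarrays, detected by protein-specific primary antibody and Alexa488 secondary, spot fluorescence as median of four replicate spots.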
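Wherever RUNX1 binding intensity (PBM fluorescence), RUNX1 alone is given: Full-length recombinant human RUNX1 bound to double-stranded 36-bp genomic probes on a high-density microarray, scored as Alexa488 fluorescence per spot via anti-RUNX1 antibody, median of four replicate spots.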

RUNX1, sequence (Q01196 whole entry): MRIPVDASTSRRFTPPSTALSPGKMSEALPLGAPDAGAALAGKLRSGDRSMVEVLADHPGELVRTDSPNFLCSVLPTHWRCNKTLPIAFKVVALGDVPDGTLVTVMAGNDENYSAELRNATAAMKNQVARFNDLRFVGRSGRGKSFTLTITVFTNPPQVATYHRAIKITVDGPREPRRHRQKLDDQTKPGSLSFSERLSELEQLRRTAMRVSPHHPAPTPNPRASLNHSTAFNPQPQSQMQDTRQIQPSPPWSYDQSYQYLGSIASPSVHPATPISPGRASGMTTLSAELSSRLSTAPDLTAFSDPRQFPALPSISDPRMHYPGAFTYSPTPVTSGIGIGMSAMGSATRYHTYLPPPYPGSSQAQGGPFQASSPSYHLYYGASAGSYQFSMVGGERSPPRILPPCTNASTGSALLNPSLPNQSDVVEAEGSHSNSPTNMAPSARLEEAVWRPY

Row | Sequence | ETS1 binding intensity (ETS1 [1]) | RUNX1 binding intensity (RUNX1 [2]) | ETS1 binding intensity (ETS1 [3]) | RUNX1 binding intensity (RUNX1 [4])
1 | CTGCTAGCGGAAGCAGCCAAGCCCACAGGCTCCAGG | 942 | 732 | 1140 | 1040
2 | CAAACAGGTTCCGGCCGGACTACAGCGCCCACAATG | 432 | 712 | 460 | 1080
3 | GCCCCGGAAGCTCCTTAAGGAGGACCGTGTGGGTTT | 605 | 746 | 718 | 944
4 | ACCACCCACTTCCCGCGCAGTTCCAAACCGCGACCA | 302 | 1590 | 795 | 5270
5 | CAGACCAGCCCAGGAAACAAGGAACCACAAAGCCAC | 656 | 842 | 2260 | 992
6 | ACCCTTCCTGGAGCATTGTCGCAGCAACCACAACAG | 457 | 918 | 975 | 1200
7 | GGTTGTAAGTTCACAGGATGTGGTGTGTCCCTGTGG | 4130 | 827 | 6360 | 1400
8 | AAAGTAGGTCCGGTCCGCGGGTGCGGTCGGGCATGC | 427 | 686 | 545 | 878
9 | GCCATCCAGGAAGTACAGACTCCCTGACCGCACTGA | 1030 | 1140 | 5400 | 2110
10 | AGTCCACACTACAGGAAACCACAGGCCTGAGCCCCA | 1580 | 2870 | 3180 | 3440
11 | TTAGGCAGAGCTCATTTCCGCCCACATCAAAAGTAA | 1710 | 867 | 1990 | 1110
12 | CTTCGACCCCGGAAGCGCTAACCACCCCGGGGGCCG | 4160 | 797 | 5880 | 1370
13 | CAGGGTGGAAACAGGAAGAGAAACCACACTTAACCT | 1540 | 845 | 7190 | 1070
14 | GAGCCACCGGAAACGGAGCTGCGGCCGCGCCCCGCC | 5340 | 747 | 7820 | 1650
15 | CTCACAGCAGCCCCAGGAAACCACCTCTTCCTTCAG | 847 | 997 | 876 | 1030
16 | ACTTTAATAGAGTCCGGATGCGGTTAGGCTGACAGA | 2670 | 2000 | 30400 | 7430
17 | GCCCACCCGCTTCCGGTTGTGGGCCCCGCCCGCCGA | 5540 | 801 | 7350 | 7040
18 | GATCCCCCTCCTCCATCCTGTGGCTTCGGGTTGCCG | 482 | 819 | 420 | 1150
19 | CTTCTGGCGGAAGCGGCACAAGCCGCAGTACAGCGC | 1070 | 738 | 2370 | 1190
20 | AGGTTCTCCAGAGGAGGAAGTGGTTTGCTGCAGGCT | 2450 | 755 | 4400 | 971

Row | Sequence | ETS1 binding intensity (ETS1 [1]) | RUNX1 binding intensity (RUNX1 [2]) | ETS1 binding intensity (ETS1 [3]) | RUNX1 binding intensity (RUNX1 [4])
21 | CTTTGCTGCAGGATGTTCTAACCACAAGCCCAGGAG | 1070 | 3030 | 6670 | 7310
22 | AGGGTGTGGAGGAAGTGGCTTACAACCACTTTGTCT | 1270 | 764 | 1500 | 1090
23 | GGGATCTACTTCCTCTCTCGGCCGCGGCCGCAGCAC | 790 | 792 | 1150 | 1730
24 | TCCTCCATGCAGGAAAACCTCTGTGGTCTGGGAGCT | 438 | 867 | 1230 | 862
25 | CCTTTACTTCCTTTTACTTCTAACCACAGAATTAAA | 444 | 7760 | 1810 | 14200
26 | AGGGCATTTCCTTTGGGGCTGGTGGTCACGGACAAC | 471 | 723 | 381 | 1430
27 | GCGGGAAAAGGGAAGTTTGCGGGAGGTCAAATCCAC | 563 | 867 | 550 | 968
28 | GTCCTCCACTATTGTTTCCGGCCGCAGCAGAGGCGG | 1870 | 1070 | 2090 | 2170
29 | GAGGAGGAAAGCGGAAGCGCTGCCCGCAGTGGTAGG | 4260 | 651 | 8570 | 1270
30 | GCCCCAGCCCCCGGATGTGGTGACAGAATCGATACT | 3220 | 811 | 6050 | 4060
31 | AGGCGCCGGAAAAACTACATCTCCCACAATCCTCGG | 484 | 965 | 396 | 913
32 | CCATCCAGGAAGCTTATGGTGCGACCGCAGTGTGCC | 508 | 908 | 1880 | 1160
33 | TGCTTCTGAGGAAGTGATCTGTGGTCAAAGAAAGAA | 747 | 891 | 2040 | 1180
34 | TCTGTTCTTCCTTTTCCTGTGCGGTGTGCCCCAAAC | 628 | 1530 | 722 | 2810
35 | TACACTCCCACATCCGCTGCGGCGCAACTCACAACA | 969 | 1020 | 1260 | 6980
36 | GATGAAAGAGGAAGTTCTCAAACCACCTTGCCAGTG | 1170 | 768 | 1490 | 1110
37 | GCCGGGCACTTCCTGTGGAGGCCGCAGCGGGTGCGC | 1330 | 709 | 1560 | 1780
38 | GAGAAACAAACAGGATGTGGTCTCTGCCCTGGAGGA | 7010 | 737 | 12000 | 2420
39 | TTCTTCACTTCCTTCTCTCCGTGGTTTCGCCATTAG | 513 | 2260 | 436 | 3130
